Only some compounds are listed: those with a hit (about 0.85% of all), similar ones and a draw of the others.
Glioma ERSR ind: inducers of ER stress response in human glioma cells. U87-MG GRP78 promoter luciferase reporter, 16 h. Potency, µM, most hits filed as activators. 420,000 tested, 0.02% active. AID 602332; also: series mostly up to about 76 µM; nearly all actives have a fitted effect of over 35% in size
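Stably transfected U87-MG human glioma cells carrying a GRP78-based luminescent sensor were seeded at 1000 cells/well, pin-dosed with compounds and incubated 16 h. Luciferase reagent was then added, and end-point luminescence was read after 10 min at room temperature.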
GLS inhibitor: inhibitors of human glutaminase (GLS); O94925; GLS enzymatic activity, qHTS titration; Potency, µM (titrated, usually from 45.5 µM), actives largely listed as inhibitors; 410,000 tested, 0.21% active
Target sequence (O94925 whole entry, looked up): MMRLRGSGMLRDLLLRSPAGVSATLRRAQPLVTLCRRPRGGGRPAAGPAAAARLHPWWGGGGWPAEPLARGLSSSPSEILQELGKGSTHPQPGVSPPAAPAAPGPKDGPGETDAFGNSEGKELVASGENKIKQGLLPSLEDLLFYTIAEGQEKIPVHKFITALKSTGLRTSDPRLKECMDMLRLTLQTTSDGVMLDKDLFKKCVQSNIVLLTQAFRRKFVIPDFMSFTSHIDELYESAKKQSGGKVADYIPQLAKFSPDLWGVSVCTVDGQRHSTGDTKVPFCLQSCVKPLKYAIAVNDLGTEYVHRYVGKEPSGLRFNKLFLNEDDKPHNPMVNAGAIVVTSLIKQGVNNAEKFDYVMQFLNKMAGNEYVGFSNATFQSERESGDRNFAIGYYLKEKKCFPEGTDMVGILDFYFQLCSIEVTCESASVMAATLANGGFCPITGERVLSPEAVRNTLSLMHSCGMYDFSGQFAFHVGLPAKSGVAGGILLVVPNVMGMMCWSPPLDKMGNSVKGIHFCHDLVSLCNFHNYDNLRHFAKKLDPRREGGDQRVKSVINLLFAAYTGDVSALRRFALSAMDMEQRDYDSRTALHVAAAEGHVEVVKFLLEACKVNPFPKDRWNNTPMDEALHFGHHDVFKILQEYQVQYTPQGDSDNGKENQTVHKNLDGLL
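hKGA in 45 mM KH2PO4 pH 8.2, 0.02% Tween-20 with pin-transferred compounds; 1 mM L-glutamine (stock) plus glutamate oxidase/HRP/Amplex Red coupling added. Fluorescence read initially and after 30 min at RT.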
Mm-Cpn inhibitor: inhibitors of Methanococcus maripaludis chaperonin TRiC (MmCpn); purified Mm-Cpn ATPase, ADP Transcreener TR-FRET; Potency, µM (doses to about 76.9 µM), usual class: inhibitors; 330,000 tested, 0.031% active; also: nearly all actives have a fitted effect of over 80% in size
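Inhibition of chaperonin ATP hydrolysis is measured as reduced ADP production, detected by competitive TR-FRET in which signal falls with ADP. Final enzyme 25 nM and ATP 10 uM, reacted 30 min at 37°C.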
pAkt inh: Akt phosphorylation inhibition. Neuro2A IGF-stimulated pAkt S473 HTRF, 20 min; active compounds read low. activity change, % for hits at 50 µM. 360,000 tested, 0.32% active. AID 651550; in the data active = activity change below about -80%; inconclusive = mostly about -51% to -80%
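Single-point screen (50 µM final compound) in Neuro2A cells stimulated 20 min with 6 nM IGF at 37 deg C. After lysis, Ser473-phosphorylated Akt read by HTRF (ex 330 nm, em 615/665 nm) as the 665/615 ratio.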
mIDH1 inhibitor: inhibitors of human mutant IDH1 R132H; O75874; IDH1-R132H enzyme, NADPH consumption, diaphorase/resazurin fluorescence; Potency, µM (highest dose often 76.6 µM), hits mostly inhibitors; 390,000 tested, 0.093% active; also: nearly all actives have a fitted effect of over 65% in size
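IDH1-R132H (0.5 ug/mL) preincubated 30 min with compound, then NADPH (0.016 mM) and alpha-KG (2 mM) added; 80 min at RT, pH 7.5. Remaining NADPH coupled via diaphorase/resazurin to fluorescence (540/590 nm); concentration-response curves normalized to no-enzyme control.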
CCT chaperon mod: cytosolic chaperonin activity modulation. purified chaperonin ATPase assay, HTRF ADP detection, 30 min. activity change, % (test concentration not listed), hits read low. 360,000 tested, 0.3% active; in the data active = activity change below about -30%
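First, chaperonin was dispensed at 40 nM or 20 nM final depending on batch activity. Next, compounds were pinned at 76 uM and ATP added at 10 uM. After 30 min at 37 °C, ADP detection reagents ran 30 min at ambient temperature.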
A number is an active result. Unless noted, calls follow the shape of the dose curve; as a rule, active = well fitted curve in the direction sought with a large enough effect; inconclusive = small, poorly fitted or top-dose-only effect, or another doubt; inactive = no such curve, though single readings can be large; an effect the other way counts as inactive or inconclusive.

What do the screens show for `CN1/C(=C\C=N\O)C(C)(C)c2ccccc21`?
Glioma ERSR ind: inactive; GLS inhibitor: inactive; Mm-Cpn inhibitor: inactive; pAkt inh: inactive; mIDH1 inhibitor: inactive; CCT chaperon mod: inactive

What do the screens show for `COCc1c(C(=O)N2CCN(c3ccccc3O)CC2)cnn1-c1nccc(-c2cccs2)n1`?
Glioma ERSR ind: inactive

How did CC(C)C1Nc2ccc(C(=O)O)cc2C2C=CCC21 (configuration not stated) do in these assays?
Glioma ERSR ind: inactive; GLS inhibitor: inactive; Mm-Cpn inhibitor: inactive; pAkt inh: inactive; mIDH1 inhibitor: inactive; CCT chaperon mod: inactive

How did CN(CCC#N)C(=O)COC(=O)c1c2c(nc3ccccc13)/C(=C\c1ccco1)CC2 do in these assays?
Glioma ERSR ind: inactive; GLS inhibitor: 11µM; pAkt inh: inactive; mIDH1 inhibitor: inactive; CCT chaperon mod: inactive

How did CCCCCCC1NC(C(=O)O)CS1 (configuration not stated) do in these assays?
Glioma ERSR ind: inactive; GLS inhibitor: inactive; Mm-Cpn inhibitor: inactive; pAkt inh: -113.4%; mIDH1 inhibitor: inactive; CCT chaperon mod: inactive

What do the screens show for `Cc1ccc(/C=N/Nc2nc3ccccc3s2)o1`?
Glioma ERSR ind: inactive; GLS inhibitor: 8.91µM; Mm-Cpn inhibitor: inactive; pAkt inh: inactive; mIDH1 inhibitor: inactive; CCT chaperon mod: inactive

How did COCC1CCCN(Cc2ccc3c(c2)CN(C(=O)c2cccnc2OC)CCO3)C1 (configuration not stated) do in these assays?
Glioma ERSR ind: inactive

How did COc1cc(C)nc(OCCNC(=O)COc2ccc(Cl)cc2C)n1 do in these assays?
Glioma ERSR ind: inactive; GLS inhibitor: inactive; Mm-Cpn inhibitor: inactive; pAkt inh: -109%; mIDH1 inhibitor: inactive; CCT chaperon mod: inactive

Results for CCOCCCNC(=O)c1cccs1 ?
Glioma ERSR ind: inactive; GLS inhibitor: inactive; Mm-Cpn inhibitor: inactive; pAkt inh: -116%; mIDH1 inhibitor: inactive; CCT chaperon mod: inactive

How did CSc1nc(-c2ccc(Cl)cc2)nn1S(=O)(=O)c1ccccc1 do in these assays?
Glioma ERSR ind: inactive; GLS inhibitor: inactive; Mm-Cpn inhibitor: inactive; pAkt inh: -115%; mIDH1 inhibitor: inactive; CCT chaperon mod: inactive

What do the screens show for `O=C(N/N=C/c1ccc(O)c(O)c1)NC12CC3CC(CC(C3)C1)C2`?
Glioma ERSR ind: inconclusive; GLS inhibitor: inactive; Mm-Cpn inhibitor: inactive; pAkt inh: inactive; mIDH1 inhibitor: inactive; CCT chaperon mod: inactive

Results for COc1ccc(C2C3=C(CC(C)(C)CC3=O)Nc3c2c(=O)[nH]c(=O)n3Cc2ccccc2)cc1 (configuration not stated) ?
Glioma ERSR ind: inactive; GLS inhibitor: inactive; Mm-Cpn inhibitor: inactive; pAkt inh: -102%; mIDH1 inhibitor: inactive; CCT chaperon mod: inactive

What do the screens show for `O=C(NCc1ccccn1)c1cnn(-c2ncc3c(n2)-c2ccccc2CC3)c1C1CC1`?
Glioma ERSR ind: inactive

Results for COC(=O)c1c(NC(=O)c2ccccc2)sc(Cc2ccccc2)c1C ?
Glioma ERSR ind: inactive; GLS inhibitor: inactive; Mm-Cpn inhibitor: inactive; pAkt inh: inactive; mIDH1 inhibitor: inactive; CCT chaperon mod: inactive

How did O=C(O)c1cc(N2N=C(C(F)(F)F)/C(=C/C=C/c3ccco3)C2=O)ccc1Cl do in these assays?
Glioma ERSR ind: inactive; GLS inhibitor: 8.9µM; Mm-Cpn inhibitor: inactive; pAkt inh: inactive; mIDH1 inhibitor: inactive; CCT chaperon mod: inactive

Results for O=C(NCc1nnc2n1CCN(Cc1ccc(C(F)(F)F)cc1)CC2)c1ccccn1 ?
Glioma ERSR ind: inactive

Results for COc1ccc(OCC(=O)Nc2nnc(S(=O)(=O)N3CCCCCC3)s2)cc1 ?
Glioma ERSR ind: inactive; GLS inhibitor: inactive; Mm-Cpn inhibitor: inactive; pAkt inh: inactive; mIDH1 inhibitor: inactive; CCT chaperon mod: inactive

Results for Cc1ccc(S(=O)(=O)N(Cc2cc3cc4c(cc3[nH]c2=O)OCCO4)CC2CCCO2)cc1 (configuration not stated) ?
Glioma ERSR ind: inactive; GLS inhibitor: inactive; Mm-Cpn inhibitor: inactive; pAkt inh: -105%; mIDH1 inhibitor: inactive; CCT chaperon mod: inactive

How did Cc1cc(C)c(S(=O)(=O)NCCn2c(C)cc3ccccc32)c(C)c1 do in these assays?
Glioma ERSR ind: inactive; GLS inhibitor: inactive; Mm-Cpn inhibitor: 35µM; pAkt inh: inactive; mIDH1 inhibitor: inactive; CCT chaperon mod: inactive

What do the screens show for `O=C(CCS(=O)(=O)c1ccc(Br)cc1)N1CCN(Cc2ccccc2)CC1`?
Glioma ERSR ind: inactive; GLS inhibitor: inactive; Mm-Cpn inhibitor: inactive; pAkt inh: -109.3%; mIDH1 inhibitor: inactive; CCT chaperon mod: inactive

What do the screens show for `C#CCOCCOCCOCCNc1nc(N2CCN(C(=O)CCCCCCCCCCNC(=O)[C@H]([C@@H](C)CC)n3cc(CCCCCN)nn3)CC2)nc(N2CCN(C(=O)CCCCCCCCCCNC(=O)[C@H](CCCCN)n3cc(CCCC(=O)O)nn3)CC2)n1`?
Glioma ERSR ind: inactive; GLS inhibitor: inactive; Mm-Cpn inhibitor: inactive; pAkt inh: inactive; mIDH1 inhibitor: inactive; CCT chaperon mod: inactive

Results for N#CC(C#N)C(c1ccsc1)c1c(-c2ccccc2)[nH][nH]c1=O (configuration not stated) ?
Glioma ERSR ind: inactive; GLS inhibitor: inactive; Mm-Cpn inhibitor: inactive; pAkt inh: -107.9%; mIDH1 inhibitor: inactive; CCT chaperon mod: inactive

How did Cc1ccc(CN2C(=O)C(O)(CC(=O)c3ccc(C)cc3)c3ccccc32)cc1 (configuration not stated) do in these assays?
GLS inhibitor: inactive

Results for CC(C)c1c(C(=O)NCC2(N3CCCCC3)CCCC2)cnn1-c1nccc(-c2ccco2)n1 ?
Glioma ERSR ind: inactive

What do the screens show for `O=C(O)COc1ccc2c(c1)O/C(=C\c1ccco1)C2=O`?
Glioma ERSR ind: inactive; GLS inhibitor: 10µM; Mm-Cpn inhibitor: inactive; pAkt inh: inactive; mIDH1 inhibitor: inactive; CCT chaperon mod: inactive

What do the screens show for `COc1ccc(-n2c(CNC(=O)c3ccc(OC)cc3OC)nnc2SC)cc1`?
Glioma ERSR ind: inactive

What do the screens show for `CCOC(=O)c1sc2ncnc(NCc3ccco3)c2c1C`?
Glioma ERSR ind: inactive; GLS inhibitor: inactive; Mm-Cpn inhibitor: inactive; pAkt inh: -111.5%; mIDH1 inhibitor: inactive; CCT chaperon mod: inactive

How did COc1ccc(N(C(=O)c2ccco2)S(=O)(=O)c2cc(OC)ccc2OC)cc1 do in these assays?
Glioma ERSR ind: 39.8µM; GLS inhibitor: inactive; Mm-Cpn inhibitor: inactive; mIDH1 inhibitor: inactive; CCT chaperon mod: inactive

Results for CCCCn1c(SCC(=O)Nc2nnc(C)s2)nnc1-c1ccncc1 ?
Glioma ERSR ind: inactive; GLS inhibitor: inactive; Mm-Cpn inhibitor: inactive; pAkt inh: inactive; mIDH1 inhibitor: inactive; CCT chaperon mod: inactive
